HP1b chromo inh: inhibitors of HP1-beta chromodomain binding to methylated histone tails; hit rate 0.56% among 390,000; P83916; Potency, µM (titrated, usually from 114 µM), without a hit: at the highest dose activity change, negative = inhibition, hits mostly inhibitors; AlphaScreen HP1-beta / biotin-H3K9me3 peptide binding; AID 540317; note: nearly all actives have a fitted effect of over 70% in size
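AlphaScreen: HP1-beta (50 nM) preformed 30 min with biotin-H3(1-18)K9me3 peptide (50 nM) in PBS pH 7.4, 0.01% Tween-20. Compound added for 30 min at RT, then streptavidin donor/nickel chelate acceptor beads (10 ug/mL) for 30 min.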
BAZ2B inh: blocks human BAZ2B. Q9UIF8. hit rate 4.4% among 360,000. AlphaScreen BAZ2B-H3K14Ac peptide displacement. Potency, µM (highest dose often 114 µM), inactives show top-dose activity change, negative = inhibition, most hits filed as inhibitors; note: % is set by controls: 0 for no effect and ±100 for the full control effect; nearly all actives have a fitted effect of over 60% in size
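Complex of BAZ2B and biotin-H3K14Ac (50 nM apiece) forms over 30 min at RT, then faces library compounds up to 110 uM for another 30 min; AlphaScreen beads added, 20 min dark incubation, luminescence read.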
JMJD2A Tudor inh: blocks the human JMJD2A Tudor domain; O75164; AlphaScreen JMJD2A-Tudor / H3K4me3 peptide binding; Potency, µM (highest dose often 114 µM), for inactives: top-dose activity change, negative = inhibition, most hits filed as inhibitors; hit rate 4.4% among 390,000; AID 504339; note: % is set by controls: 0 for no effect and ±100 for the full control effect; nearly all actives have a fitted effect of over 50% in size
GLS inhibitor: inhibitors of human glutaminase (GLS); O94925; GLS enzymatic activity, qHTS titration; Potency, µM (doses to about 45.5 µM), without a hit: at the highest dose activity change, negative = inhibition, actives largely listed as inhibitors; hit rate 0.21% among 410,000; AID 624170; note: % is set by controls: 0 for no effect and ±100 for the full control effect
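Enzyme dispensed in phosphate buffer (45 mM, pH 8.2, 0.02% Tween-20), compounds pinned in, then 1 mM L-glutamine solution and the glutamate oxidase–HRP–Amplex Red mix added; fluorescence read immediately and again after 30 min at room temperature.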
G9a block: inhibitors of human histone lysine methyltransferase G9a | Q96KQ7 | G9a H3K9 monomethylation, AlphaScreen, 2 h | Potency, µM (doses to about 102 µM), for the others: top-dose activity, negative = inhibition, usual class: inhibitors | hit rate 8.8% among 350,000 | AID 504332; note: % is set by controls: 0 for no effect and ±100 for the full control effect; nearly all actives have a fitted effect of over 75% in size
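Using a bead-based AlphaScreen, monomethylated H3K9 product from 2 h room-temperature reactions (G9a 20 nM, peptide 500 nM, SAM 20 uM) was detected with 0.5 ug/mL rabbit anti-H3K9me1 antibody.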
An asterisk follows results filed as active; [ ] = remark or other dose. Shown are actives, neighbours in structure and some others; about 10% of the full set was active somewhere. Calls come from the whole dose curve; as a rule, active = well fitted curve in the direction sought with a large enough effect; inconclusive = small, poorly fitted or top-dose-only effect, or another doubt; inactive = no such curve, though single readings can be large; an effect the other way counts as inactive or inconclusive. Potency is the fitted concentration of half-maximal effect.

CCOC(=O)c1ccc(CN(Cc2ccc(F)cc2)S(=O)(=O)c2ccc(F)c(C(=O)Nc3cc(Cl)ccc3OC)c2)cc1 was read as HP1b chromo inh 4.7%, BAZ2B inh 3.3%, JMJD2A Tudor inh -11.3%, GLS inhibitor 2.7% and G9a block -5.7%[59 µM].
For S=c1nc(-c2cc(Cl)ccc2Cl)[nH][nH]1 the results were HP1b chromo inh inconclusive, BAZ2B inh -22.6%, JMJD2A Tudor inh 5.01µM*, GLS inhibitor -10.7% and G9a block 1.58µM*.
COc1ccc(O[C@H]2C=C[C@@H](c3ccccc3)O[C@@H]2COC(=O)CC/C(C)=N/O[C@@H](C)CN2CCCCc3nc(C)c(C)cc32)cc1 was read as BAZ2B inh -38.5% and G9a block 35.5µM*.
For Cc1ccc2c(c1)N(C(=O)N1CCC(C(=O)NCCC3=CCCCC3)CC1)CC(C)O2 (stereo not given) the results were HP1b chromo inh 27.3%, BAZ2B inh -13.7%, JMJD2A Tudor inh -9.9%, GLS inhibitor -1.2% and G9a block -8.8%[59 µM].
`CCN(CC)C(=O)Cn1ncc2c([nH]c3ccc(C)cc32)c1=O` gave HP1b chromo inh 14.0%, BAZ2B inh 12.0%[57.1 µM], JMJD2A Tudor inh -12.0%, GLS inhibitor -0.3% and G9a block 1.1%[59 µM].
COc1ccc(C)cc1S(=O)(=O)NCC(c1ccc(N(C)C)cc1)N1CCc2ccccc21 (stereo not given) was read as HP1b chromo inh inconclusive, BAZ2B inh 10µM*, JMJD2A Tudor inh 14.1µM*, GLS inhibitor 4.7% and G9a block 10µM*.
`Cc1nn(Cc2ccc(Cl)cc2)c(C)c1NC(=O)c1cc(-c2ccco2)on1` gave HP1b chromo inh 22.6%, BAZ2B inh -7.5%, JMJD2A Tudor inh -24.3%, GLS inhibitor -2.0% and G9a block inconclusive.
COc1ccc(CN2C(=O)C(CC(=O)NCC3CCCCC3)CC(C(=O)N3CCOCC3)=C2C)cc1 (stereo not given) was read as GLS inhibitor 0.3%.
Screening Cc1cccc(CCN=c2c([N+](=O)[O-])nn(-c3ccccc3)n2O)c1 returned HP1b chromo inh inconclusive, JMJD2A Tudor inh 50.1µM*, GLS inhibitor 6.2% and G9a block inconclusive.
Screening Clc1cccc2c1CCN(Cc1nc(-c3cnccn3)no1)C2 returned HP1b chromo inh 17.9%, BAZ2B inh -18.7%, JMJD2A Tudor inh 0.0%, GLS inhibitor -7.5% and G9a block 39.8µM*.
Screening COc1ccc(C(C)C)cc1S(=O)(=O)NCCCn1ccnc1 returned HP1b chromo inh 33.5%, BAZ2B inh -25.5%, JMJD2A Tudor inh -11.6%, GLS inhibitor 6.3% and G9a block 19.6%.
CCCn1c(SCc2nc(-c3ccc(OC)c(OC)c3)no2)nnc1-c1ccccc1 was read as HP1b chromo inh 24.0%, BAZ2B inh -19.7%, JMJD2A Tudor inh -18.1%, GLS inhibitor 0.0% and G9a block 2.1%[59 µM].
Screening CC(C)c1ccc(/C=N/Nc2ccc(C(=O)O)cc2)cc1 returned HP1b chromo inh 25.2%, BAZ2B inh inconclusive, JMJD2A Tudor inh -25.1%, GLS inhibitor 14.1% and G9a block 10µM*.
Screening C=CCOc1cccc(C(=O)N2CCCC(Nc3ccc4c(c3)OCCO4)C2)c1 (stereo not given) returned HP1b chromo inh -13.5%, BAZ2B inh 44.7µM*, JMJD2A Tudor inh inconclusive, GLS inhibitor 18.3% and G9a block inconclusive.
`COc1cccc(C(=O)CSc2nccn2C)c1` gave HP1b chromo inh 4.9%, BAZ2B inh -8.9%, JMJD2A Tudor inh -9.7%, GLS inhibitor 0.3% and G9a block 50.1µM*.
For NCC1O[C@@H](OC2C(N)CC(N)C(O)C2O[C@@H]2OC(CO)C(O)C2O)C(N)C(O)C1O (stereo not given in full) the results were G9a block -35.9%[2.33 µM].
For COc1ccc(C(=O)/C=C/Sc2nc3ccccc3o2)cc1 the results were HP1b chromo inh 44.0%, BAZ2B inh -5.3%, JMJD2A Tudor inh -11.7%, GLS inhibitor -6.0% and G9a block inconclusive.
Cc1ccsc1/C=N/n1c(-c2ccncc2)n[nH]c1=S was read as HP1b chromo inh -16.6%, BAZ2B inh -35.5%, JMJD2A Tudor inh 3.16µM*, GLS inhibitor -2.7% and G9a block 1.12µM*.
Screening COc1ccc2c(c1)c(C(=O)CN1CCN(c3ccccc3)CC1)c(C)n2C returned HP1b chromo inh -6.9%, BAZ2B inh inconclusive, JMJD2A Tudor inh -32.7%, GLS inhibitor 4.4% and G9a block 35.5µM*.
For O=C(Nc1ccc2c(c1)OCO2)C1Cc2c(-c3ccccc3Oc3ccccc3)ccnc2O1 (stereo not given) the results were GLS inhibitor 5.7%.
`O=S1(=O)CCN(C2CC2)CC1` gave GLS inhibitor -3.2%.
COC(=O)c1ccc2c(c1)N(CC(=O)Nc1cccc(Cl)c1C)C(=O)c1ccccc1S2 was read as HP1b chromo inh 23.8%[57 µM], BAZ2B inh -2.2%, JMJD2A Tudor inh -5.4%, GLS inhibitor 8.9% and G9a block 2.2%[59 µM].
For COc1ccc(C2(c3ccc(OC)cc3)NC(=O)N(CC(=O)Nc3ccccc3C(F)(F)F)C2=O)cc1 the results were HP1b chromo inh 2.9%, BAZ2B inh -4.2%, JMJD2A Tudor inh -27.1%, GLS inhibitor 3.4% and G9a block 79.4µM*.
C=CCn1nc(C(=O)N2CCOCC2)cc1-c1sc(NC(=O)c2ccccc2)nc1C was read as GLS inhibitor -7.2%.
Screening CCn1c(CNc2cccc(C(F)(F)F)c2)n[nH]c1=S returned HP1b chromo inh 22.0%, BAZ2B inh -10.9%, JMJD2A Tudor inh 50.1µM* and GLS inhibitor -16.0%.
Screening COc1cccc(-c2nn3c(-c4ccco4)nnc3s2)c1 returned HP1b chromo inh 24.6%, BAZ2B inh 6.5%, JMJD2A Tudor inh -18.9% and G9a block 44.7µM*.
Screening CCOc1ccc(/C=C/C(=O)c2cc(Br)ccc(=O)c2O)cc1 returned HP1b chromo inh -54.6%, BAZ2B inh 44.7µM*, JMJD2A Tudor inh 50.1µM*, GLS inhibitor 4.1% and G9a block 7.94µM*.
`COCCNC(=O)c1cc2ncc(Br)cn2n1` gave HP1b chromo inh 28.1%, BAZ2B inh -1.7%, JMJD2A Tudor inh 0.0%, GLS inhibitor -10.8% and G9a block 1.8%[59 µM].
Screening C[C@@H]1CNC(=O)c2c(C(=O)Nc3cccc(Cl)c3)ncn21 returned GLS inhibitor -0.6%.

Assay outcomes (PubChem BioAssay)
